The entries come from a sample that favours hits as a whole.
Shiga inhibitor = A qHTS for Small Molecule Inhibitors of Shiga Toxin; inhibition, % at 38.7 µM; Vero cells, Shiga toxin protein synthesis inhibition reporter; AID 2315, 2010; 9.2% of 290,000 active; in the data active = inhibition mostly above about 28%, no sharp cut-off; inactive = mostly below about 43%; also: 0% is about no effect
LmPK inh = qHTS Assay for Inhibitors of Leishmania Mexicana Pyruvate Kinase (LmPK). Q27686. purified LmPK, Kinase-Glo ATP luminescence, 1 h. Potency, µM (series often up to 57.5 µM), without a hit: at the top dose activity change, negative = inhibition, usual class: inhibitors. 0.37% of 290,000 active. AID 1721, 2009; also: potency is read from the fitted curve at half-maximal effect; % is scaled to controls: 0 for no effect and ±100 for the full control effect
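0.1 nM LmPK, 0.5 mM PEP, 0.1 mM ADP; 50 mM imidazole pH 7.2, 7 mM MgCl2, 50 mM KCl; 1 h RT. Kinase-Glo luminescence readout, normalized to no-enzyme (full inhibition) and uninhibited wells.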
CHX counter = Cycloheximide Counterscreen for Small Molecule Inhibitors of Shiga Toxin; cell reporter, cycloheximide protein synthesis inhibition counterscreen; max response, %; 12% of 300,000 active; AID 2314, 2010; in the data active = max response mostly above about 13%, no sharp cut-off; inactive = mostly below about 14%; also: read at 38.3 µM for the half of the compounds with a filed dose; 0% is about no effect
TbPYK inhibitor = qHTS of Trypanosoma Brucei Inhibitors. pyruvate kinase (Trypanosoma brucei), Q57TT1. TbPYK enzyme, Kinase-Glo Plus ATP luminescence, 45 min. Potency, µM (series often up to 76.8 µM), for inactives: at the top dose activity, negative = inhibition, most hits filed as inhibitors. 0.12% of 410,000 active. AID 624173, 2012; also: potency is read from the fitted curve at half-maximal effect; % is scaled to controls: 0 for no effect and ±100 for the full control effect; nearly all actives have a fitted effect of over 50% in size
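Screened from lowest to highest concentration, compounds were pinned into TbPYK/substrate mixtures, and ADP (130 uM final) was added. Plates sat at room temperature for 45 min prior to Kinase-Glo Plus detection by luminescence.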
FBPA Giardia inh = qHTS Assay for Inhibitors of Fructose-1,6-bisphosphate Aldolase from Giardia Lamblia; 0.71% of 290,000 active; A8B2U2; purified Giardia FBPA; Potency, µM (doses to about 59.6 µM), for inactives: at the highest dose activity, negative = inhibition, usual class: inhibitors; also: potency is read from the fitted curve at half-maximal effect; % is scaled to controls: 0 for no effect and ±100 for the full control effect; nearly all actives have a fitted effect of over 55% in size
Target sequence (A8B2U2 whole entry, looked up): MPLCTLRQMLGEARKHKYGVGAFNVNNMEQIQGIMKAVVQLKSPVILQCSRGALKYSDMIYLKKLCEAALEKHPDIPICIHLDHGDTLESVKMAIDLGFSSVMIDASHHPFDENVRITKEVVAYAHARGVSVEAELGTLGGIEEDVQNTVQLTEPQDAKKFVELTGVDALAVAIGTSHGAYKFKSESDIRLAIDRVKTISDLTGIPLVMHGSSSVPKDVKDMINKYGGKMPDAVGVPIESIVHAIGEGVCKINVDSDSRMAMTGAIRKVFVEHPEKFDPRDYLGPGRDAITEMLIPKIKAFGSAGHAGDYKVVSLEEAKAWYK
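Giardia FBPA (40 nM reagent) was preincubated 10 min at RT with compound (up to 57.5 uM final), then substrate plus GAPDH/TPI/NAD/arsenate coupling system with diaphorase/resazurin was added; resorufin fluorescence (525/598 nm) was read after 20 min.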
RE007 growth inh = qHTS Assay for Inhibitors of the HIV-1 protein Vpr; S. pombe RE007 Vpr strain, BacTiter-Glo ATP luminescence, 24 h; Potency, µM (series often up to 92.2 µM), without a hit: at the top dose activity change, negative = less growth, hits mostly inhibitors; 0.21% of 360,000 active; active = well fitted falling curve with a large enough effect; inconclusive = small, poorly fitted or top-dose-only effect; inactive = no such curve, though single readings can be large or run the other way; also: potency is read from the fitted curve at half-maximal effect; % is scaled to controls: 0 for no effect and ±100 for the full control effect; nearly all actives have a fitted effect of over 50% in size
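Fission yeast strain RE007, carrying one chromosomally integrated HIV-1 vpr copy, was seeded at OD 0.01 in PMG+AL medium with 23 nL pinned compound. After 24 h at 30 °C and 99% humidity, viability was read by BacTiter-Glo luminescence.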
The depositor's hits bear a star; ? = inconclusive; · = no result given; + = active, no number. Unless noted, calls follow the shape of the dose curve; as a rule, active = well fitted curve in the direction sought with a large enough effect; inconclusive = small, poorly fitted or top-dose-only effect, or another doubt; inactive = no such curve, though single readings can be large; an effect the other way counts as inactive or inconclusive.

SMILES	Shiga inhibitor	LmPK inh	CHX counter	TbPYK inhibitor	FBPA Giardia inh	RE007 growth inh
O=C(/C=C/c1cccs1)NC(=S)Nc1ccccc1	123*	1%	32*	4%	-15%	-19%
COc1cc(CNc2ccc3c(c2)OCCO3)ccc1OCC(N)=O	-1	-4%	6	-23%	4%	-4%
Cc1ccc(C)c(NC(=O)C2CCCN2S(=O)(=O)c2ccc3c(c2)CCCC(=O)N3)c1 (stereo not drawn)	·	·	·	2%	·	·
Nc1cccnc1Oc1ccc(F)cc1	25	-2%	14*	2%	1%	10%
O=C(Nc1ccc(N2CCOCC2)cc1)c1ccncc1	32*	-2%	14*	-2%	1%	-5%
CCOC(=O)NC(N(O)c1cccc(Cl)c1)C(Cl)(Cl)Cl (stereo not drawn)	21	15%	20*	-6%	-14%	2%
CCN1CCN(c2ccc(NC(=O)C(C)C)cc2Cl)CC1	8	-1%	7	-9%	2%	8%
O=C(Nc1ccc2c(c1)OCO2)c1ccc(S(=O)(=O)N2CCCC2)cc1	13	0%	9	-14%	1%	-23%
CCOc1ccc(CCn2c3c(c(=O)[nH]c2=O)C(NC(=O)c2ccccc2)(C(F)(F)F)C(=O)N3)cc1OCC (stereo not drawn)	·	·	·	1%	·	·
COc1ccc(C(=O)c2ccc(C)cc2)c(O)c1	·	·	·	-8%	·	·
NC(=O)NC(=O)CSc1nnc(-c2ccco2)n1Cc1ccccc1	-22	-4%	-6	-11%	5%	-7%
COc1ccccc1N1C(=O)S/C(=C\c2ccc(C)s2)C1=O	28*	1%	22*	-4%	?	14%
CN1CCN(C(=O)CN(C)S(=O)(=O)c2cc(Cl)ccc2Cl)CC1	-5	0%	-5	1%	7%	-6%
O=C(N/N=C1\CCc2ccccc21)c1ccccc1Cl	96*	-9%	53*	-1%	-1%	-8%
O=C(Nc1ccc(N2CCOCC2)c(Cl)c1)c1cc2ccccc2o1	71*	-1%	39*	-3%	?	?
O=C(c1cccc(COc2cccc3ccccc23)c1)N1CCCC1	47*	1%	40*	2%	-10%	6%
CCOc1ccc(NC(=O)CN(C)S(=O)(=O)c2cccc3cccnc23)cc1	-9	1%	6	-8%	-3%	-8%
Cc1ccc(C(=O)NCC(=O)OCc2cc(=O)n3c(C)csc3n2)cc1	·	·	·	2%	·	·
Cc1ccnc(NC(=O)c2cccs2)c1	57	?	38*	6%	-10%	-30%
Cc1ccc2c(c1)sc1nc(-c3cc4ccccc4oc3=O)cn12	·	·	·	-7%	·	·
Cc1cc(NC(=O)CSCC(=O)Nc2nc3ccccc3s2)no1	·	·	·	3%	·	8%
Cc1ccc(NC(=O)c2ccc(-n3c(C)nnc3C)cc2)cc1F	·	·	·	0%	·	·
Cc1ccc(NC(=O)Nc2nnc(Cc3ccc(F)cc3)s2)cc1	42*	3%	16	-5%	19%	-2%
Cc1ccc(/C=C/C(=O)NCC2COc3ccccc3O2)o1 (stereo not drawn)	18	-23%	16*	?	-16%	-3%
CC(=O)Nc1ccc(NC(=O)CN(c2cccc(C(C)=O)c2)S(C)(=O)=O)cc1	-10	4%	-3	-2%	4%	-9%
SMILES	Shiga inhibitor	LmPK inh	CHX counter	TbPYK inhibitor	FBPA Giardia inh	RE007 growth inh
O=C(N/N=C/c1ccoc1)c1cc(Br)ccc1O	57	-1%	31*	-11%	-29%	-18%
COc1cc(/C=N/Nc2ccccc2[N+](=O)[O-])cc(OC)c1O	88*	-5%	26*	-12%	0%	-20%
COc1cccc(NC(=O)/C=C/c2ccco2)c1	140*	16µM*	52*	-16%	-23%	?
O=C(c1ccccc1)c1ccc2nc(-c3ccc(NC(=O)c4ccccc4F)cc3)[nH]c2c1	34*	2%	12	-6%	2%	-5%
Cc1ccc2nc(NC(=O)c3ccc(OCC4CCCO4)cc3)sc2c1 (stereo not drawn)	92*	0%	46*	1%	15%	-24%
O=c1c(O)c(-c2cccs2)oc2ccc(Cl)cc12	-13	14%	9	1%	-24%	?
CCOc1ccc(S(=O)(=O)/N=C(\N)c2ccccc2)cc1	17	1%	-2	-3%	9%	3%
Cc1nnc(SCc2nnc(-c3cccs3)o2)n1Cc1ccccc1	-22	-7%	4	1%	14%	-9%
CC(C)C[C@@H]1O[C@H](C(C)C)Cc2[nH][nH]c(=O)c21	·	·	·	1%	·	-1%
COc1cccc(C2=Nc3cccc4cccc(c34)N2)c1	16	0%	14*	-8%	?	-17%
C/C(=C\C(=O)c1ccc(Cl)cc1Cl)N(C)C	32*	12%	14	-8%	-9%	7%
O=C1C2C3C=CC(C4CC34)C2C(=O)N1/N=C/c1ccc(-c2ccc([N+](=O)[O-])cc2)o1 (stereo not drawn)	36	8%	-2	3%	-1%	1%
Clc1cccc(Cl)c1C1=NOC(c2nnc(-c3ccccc3)o2)C1 (stereo not drawn)	108*	1%	50*	2%	0%	-14%
O=C(Nc1ccccc1)N1CCCC2(CCN(C(=O)c3cc(C(F)(F)F)cc(C(F)(F)F)c3)CC2)C1	·	·	·	0%	-3%	·
COc1cc2c(cc1OC)CN(c1ccc(-c3ccccc3OC)nn1)CC2	4	-3%	-3	-5%	-15%	?
COc1ccc(Cc2nc3ccc(C(=O)NCCn4cccn4)cc3o2)cc1	5	8%	2	-12%	1%	-8%
Cc1ccc(NC(=O)C2CCCN(c3ncccn3)C2)cc1F (stereo not drawn)	54	6%	23*	-1%	-16%	-2%
Cn1nnnc1SCC(=O)Nc1ccc(Oc2ccccc2)cc1	22	-3%	8.9*	-1%	-1%	11%
CCCC(=O)Nc1ccc(-c2nc3cc(C)ccc3o2)cc1	70*	-3%	31*	-2%	2%	-23%
CCc1ccc2nc(N(Cc3cccnc3)C(=O)Cc3ccccc3)sc2c1	·	·	·	-5%	·	·
CCOC(=O)c1sc(NC(=O)Nc2ccccc2F)nc1C	75*	-6%	86*	-1%	4%	-2%
COCC1CCCCN1C(=O)c1ccc(OC)c(OC2CCN(C(C)C)CC2)c1 (stereo not drawn)	93*	-1%	57*	8%	·	2%
CC(=O)N1CCN(c2ccc(Nc3ncnc4c3oc3ccccc34)cc2)CC1	128	-13%	43*	-11%	-17%	-11%
CCCC1CCC(=NNC(=O)OC(C)(C)C)CC1 (stereo not drawn)	61	1%	31*	4%	-3%	6%
CN(C(=O)c1cc2ccccc2cc1O)C1CCCCC1	23	-10%	21*	-3%	·	7%
COc1ccc(C(=O)NCCSc2ccccn2)cc1	53*	-11%	32*	4%	0%	-18%
Cc1ccc(C)c(OCC(=O)Nc2ccc(S(=O)(=O)Nc3onc(C)c3C)cc2)c1C	·	·	·	-1%	·	·
CCOC(=O)N1CCN(C(=O)c2cc3c(s2)-c2c(C)cccc2OC3)CC1	-17	0%	-1	4%	-9%	-2%

Bioassay records (PubChem BioAssay)
